An excerpt weighted towards active compounds, which were near 2.2% of everything screened.
TDP43 rescue = qHTS of TDP-43 Inhibitors. AID 652104, 2013. TDP-43 expressing yeast growth rescue, BacTiter-Glo, 24 h. 410,000 compounds, 1.8% hits. Potency, µM (top dose mostly 46.1 µM), for inactives: top-dose growth rescue (activation), usual class: activators; also: % of control where 0% means no effect; nearly all actives have a fitted effect of over 50% in size
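Readout is BacTiter-Glo luminescence of cell growth, so inhibitors register as activators. TDP-43-expressing yeast at OD600=0.02 in galactose medium, after raffinose pregrowth to mid-log, were incubated with compound for 24 hr at 30 deg C.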
FUS yeast rescue = qHTS for Suppressors of FUS Proteinopathy: Primary screen using FUS-linked yeast assay; 390,000 compounds, 0.24% hits; S. cerevisiae FUS-expressing, growth rescue, OD600, 24 h; Potency, µM (series often up to 76.6 µM), most hits filed as activators; AID 1347120, 2019;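 also: plate controls were DMSO vehicle for no effect and reference control for full effect; nearly all actives have a fitted effect of over 55% in size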
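Read-out: OD at 600 nm after 24hr at 30C, reporting rescue of FUS-induced yeast toxicity. Cells at OD 0.005 in galactose (2%) minimal medium; compounds tested in a dilution series; CP55940 titration from 92uM final as control.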
Abeta yeast res = qHTS for compounds that reverse cellular toxicity of Amyloid beta (A-beta) peptide in yeast: Primary Screen | yeast expressing A-beta42, growth rescue, OD600, 48 h; response scale: 0% DMSO, 100% iron-clioquinol control | Potency, µM (doses to about 46.1 µM), usual class: activators | 410,000 compounds, 0.063% hits; also: nearly all actives have a fitted effect of over 55% in size
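Yeast growth medium received pinned compounds, then yeast cells expressing toxic A-beta were added; plates incubated at 30 C for 48 hr. Growth read as absorbance at 600 nm, normalized to DMSO and equimolar FeCl3 plus clioquinol controls.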
aSyn yeast inh = qHTS of alpha-syn Inhibitors; Yeast expressing alpha-synuclein, growth rescue, BacTiter-Glo, 24 h; 370,000 compounds, 0.14% hits; Potency, µM (doses to about 46.1 µM), without a hit: top-dose growth rescue (activation), usual class: activators; also: % of control where 0% means no effect; nearly all actives have a fitted effect of over 65% in size
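Readout is rescue of growth in alpha-synuclein-expressing yeast, so inhibitors of toxicity appear as activators. Growth after 24 hr at 30 deg C in galactose medium is quantified by luminescence.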
Mito fusion yeast = qHTS Assay for Small Molecule Inhibitors of Mitochondrial Division or Activators of Mitochondrial Fusion; 320,000 compounds, 0.23% hits; Potency, µM (titrated, usually from 46.1 µM), for the others: top-dose growth rescue (activation), usual class: activators; S. cerevisiae fusion-defective mutant growth rescue, CellTiterGlo 48 h; also: % of control where 0% means no effect; nearly all actives have a fitted effect of over 45% in size
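Compounds are tested for their ability to restore growth of mitochondrial fusion-defective yeast strains at non-permissive 37C in YPEG medium over 48 hours. Viability is quantified by luciferase luminescence.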
* hit, by the source's call; i = inactive; ? = inconclusive; . = no result shown; [ ] = another dose, or the depositor's remark. Calls follow the shape of the dose curve; as a rule, active = well fitted curve in the direction sought with a large enough effect; inconclusive = small, poorly fitted or top-dose-only effect, or another doubt; inactive = no such curve, though single readings can be large; an effect the other way counts as inactive or inconclusive. Potency is read from the fitted curve at half-maximal effect.

SMILES | TDP43 rescue | FUS yeast rescue | Abeta yeast res | aSyn yeast inh | Mito fusion yeast
Cc1ccc(-n2ccnc(NCc3cccs3)c2=O)cc1C | 15.8µM* | i | i | . | .
CNC(=O)c1ccc2c(c1)N(Cc1cc(C)ccc1C)C(=O)c1ccccc1S2 | 15.8µM* | ? | i | . | .
O=C(COc1ccc(Cl)cc1)NCC(c1ccco1)S(=O)(=O)c1ccc(Cl)cc1 (stereo not drawn) | 35.5µM* | i | i | . | .
CC(C)C[C@@H]1COc2cc(Br)ccc2S(=O)(=O)N1Cc1cn(CCC2OCCCO2)nn1 | . | i | . | . | .
CCOC(=O)C1CCCc2c1[nH]c1ccc(Cl)cc21 (stereo not drawn) | 12.6µM* | i | ? | 1.3% | -5.9%
Cc1cc2cc(C(c3nnnn3Cc3ccco3)N3CCc4ccccc43)c(=O)[nH]c2cc1C (stereo not drawn) | -0.2% | ? | i | 0.1% | 7.9%
C(=N\NC1=Nc2cccc3cccc1c23)/c1ccccn1 | 20µM* | i | ? | 0.4% | -4.6%
Cc1coc2cc3oc(=O)c(CC(=O)N4CCCCC4)c(C)c3cc12 | 9.5% | i | i | . | .
O=C(CCNC(=O)c1ccco1)Nc1ccc(OC(F)(F)F)cc1 | -1.4% | i | i | -0.4% | 8.1%
O/N=C/c1cc(Br)cc(Br)c1OCc1ccccc1 | 24.3% | i | i | 14.1% | 10.0%
CN(C)S(=O)(=O)Oc1cccc(C(=O)Nc2ccccc2Cl)c1 | 14.1µM* | i | i | 2.3% | 7.9%
Cc1ccc(O)c(-c2cc(-c3ccccc3[N+](=O)[O-])[nH]n2)c1 | ? | . | i | 22.4µM* | 19.0%
CCc1ccccc1NC(=O)c1ccc(F)c(S(=O)(=O)N2CCN(c3ccccc3OC)CC2)c1 | 23.2% | ? | 8.91µM* | . | .
Cc1ccc(-c2cc(C(F)F)nc(S(C)(=O)=O)n2)cc1 | 11.2µM* | i | i | -11.2% | -0.5%
CN(C)c1cccc(NC(=O)c2cccc3c(-c4ccc(F)c(F)c4)coc23)c1 | 14.1µM* | i | i | 4.5% | .
CCOc1ccc(OCC)c(NS(=O)(=O)c2cccc3nsnc23)c1 | 12.6µM* | i | i | 1.0% | ?
CCOc1ccccc1C(=O)NC(C(=O)OCC(=O)Nc1nnc(-c2ccccc2)o1)C(C)C (stereo not drawn) | ? | ? | i | ? | 5.2%
COCCCNC(=S)N1CCN(c2nc(-c3ccccc3)cs2)CC1 | 35.5µM* | i | ? | -4.6% | -0.1%
O=C(c1cc(-c2ccccc2)n[nH]1)N1CCc2c([nH]c3ccccc23)C1c1ccccn1 (stereo not drawn) | 17.8µM* | ? | ? | ? | 19.6%
COc1cccc(C(=O)Nc2nnc(-c3ccc(F)cc3)o2)c1 | 7.08µM* | i | ? | 10µM* | -20.8%
Cc1c(C(=O)Nc2cccc(F)c2)cnn1-c1ccccc1 | 10µM* | i | i | 5.7% | 1.5%
c1ccc(-c2nnc(SCc3ccncc3)o2)cc1 | -1.0% | i | i | -1.6% | .
CCOC(=O)C1CCCN(C(=O)c2sc3nc(-c4ccc(F)cc4)cn3c2C)C1 (stereo not drawn) | 8.91µM* | . | i | 3.6% | 5.4%
CCCn1c(NC(=O)c2ccccc2)nc(Cc2ccccc2)c1Cc1ccccc1 | . | i | . | . | .
Cc1ccc(CNc2nc3cc(-c4ccccc4C)sc3c(=O)n2C)c(C)c1 | 5.7% | ? | i | ? | .
SMILES | TDP43 rescue | FUS yeast rescue | Abeta yeast res | aSyn yeast inh | Mito fusion yeast
COc1ccc(NS(=O)(=O)c2cc(NC(=O)c3ccc(C)s3)ccc2N2CCOCC2)cc1 | -4.3% | i | i | -0.8% | 18.7%
COc1ccc(N2C(=O)N3[C@H](c4ccc(Br)cc4)[C@@H]4C(=O)N(C(C)(C)C)C(=O)[C@@H]4[C@]3(Cc3ccccc3)C2=O)cc1 | 2.3% | 12.6µM* | i | -4.5% | -0.3%
O=C(O)c1ccccc1C(=O)N1N=C2/C(=C/c3cccc([N+](=O)[O-])c3)CCCC2C1c1cccc([N+](=O)[O-])c1 (stereo not drawn) | -12.7% | 25.1µM* | i | 1.0% | -4.1%
COc1cc(CNc2ncnc3c2ncn3[C@H]2CN(Cc3ccc(-c4ccccc4)cc3)C[C@@H](CO)O2)cc(OC)c1OC | 9.0% | ? | i | -2.6% | .
COc1ccc(-c2noc(CSc3nnc(Cc4ccccc4)n3-c3ccc(F)cc3)n2)cc1 | 35.5µM* | 14.1µM* | i | . | .
CC1Cc2ccccc2N1C(=O)CN1CCN(Cc2ccccc2)CC1 (stereo not drawn) | -3.8% | i | i | -8.9% | -4.7%
CN(C)c1nc2c(Br)c(Br)c(Br)c(Br)c2[nH]1 | . | . | . | -16.3% | 4.11µM*
CC(Sc1nnc(-c2ccncc2)n1C)C(=O)Nc1nccs1 (stereo not drawn) | -9.7% | i | i | -0.6% | 8.6%
CC#CCCCC(=O)Nc1cc(OC)nc(OC)n1 | 14.1µM* | i | i | 4.1% | -0.8%
CCCCOc1ccc(CC(=O)NO)cc1 | ? | i | i | 6.9% | 2.5%
Cc1sc2ncn(CC(=O)N3CCN(c4cccc(Cl)c4)CC3)c(=O)c2c1S(=O)(=O)N1CCC(C)CC1 | 2.2% | 25.1µM* | i | . | .
COc1cc(C(O)c2nc(-c3ccccc3C)cs2)ccc1F (stereo not drawn) | ? | i | i | 15.8% | .
CCOC(=O)c1sc(Nc2nc3c(OC)cccc3s2)cc1C | 22.4µM* | ? | i | -0.4% | 6.4%
Cc1nc2cc(-c3ccc(Cl)cc3)nn2c(C)c1CCC(=O)NC(C)c1ccc2c(c1)OCCO2 (stereo not drawn) | 28.2µM* | i | i | 11.9% | 17.8µM*
CCCCn1nc(NC(=O)CC)c2cc3cc(OC)ccc3nc21 | 11.2µM* | i | i | -0.4% | ?
CCCn1ccc2c(OCC(=O)Nc3ccc(F)cc3F)cccc2c1=O | 22.4µM* | i | i | . | .
CC(C)(C)c1ccc(OCCC(=O)OCC(=O)NC2CCCCC2)cc1 | 35.5µM* | i | i | 7.3% | -1.7%
O=c1ccc(C(F)(F)F)cn1Cc1cc(=O)n2ccsc2n1 | 1.3% | i | i | -9.1% | -20.0%
Cc1ccc2c(C)c(C(=O)N3CCN(C4CCS(=O)(=O)C4)CC3)oc2c1C (stereo not drawn) | 5.0% | i | i | 1.5% | 2.7%
Cc1cc(Cl)ccc1-c1nc(NC(C)C)nc2ccsc12 | 35.5µM* | i | i | ? | .
CC1CCCN(CCOCCOc2ccc(Br)cc2Cl)C1 (stereo not drawn) | -16.1% | i | i | 16.7% | 8.8%
CCn1c(COc2ccc(Cl)cc2)nnc1SCc1ccc(C#N)cc1 | 21.9% | ? | i | ? | 2.8%
CCOC(=O)C1CCN(C(=O)c2cc3c(-c4ccc(OC)c(OC)c4)nn(C)c3s2)CC1 | 14.1µM* | i | i | -12.0% | 8.1%

Screening results as filed in PubChem.
